CHOP inh – CHOP inhibition in unfolded protein response. 220,000 compounds, 3.8% hits. inhibition, % at 10 µM. CHO-K1 CHOP-promoter luciferase, tunicamycin-induced, 15-18 h;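 active means compounds that reduced the stress-induced luciferase reporter signal by more than about 70% of percent inhibition, limit read from the data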;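 further: 0% = tunicamycin plus vehicle and 100% = wells without tunicamycin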
KKLEB cytotox – counter-screen for CF NF-kB inhibitors: cytotoxicity; activity change (cytotoxicity), % at 5 µM; KKLEB CF airway cells viability, ATPlite luminescence, overnight; active compounds read low; cells stimulated with P. aeruginosa culture filtrate; AID 602141; 360,000 compounds, 0.36% hits;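 active means corrected activity change at or below -50% at 5 µM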
HIF-2a inh – HIF-2a inhibition. 786-0 RCC cells HIF-2a reporter, luciferase luminescence, overnight. inhibition, % at 18.8 µM. 360,000 compounds, 0.72% hits;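 active means inhibition of the luminescence signal of 40% or more relative to plate controls, in a single-dose primary screen at 18.75 µM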
MITF TRPM1 inh – reduces MITF-dependent TRPM1 promoter luciferase signal; SK-MEL-5 TRPM1 promoter luciferase, 24 h; inhibition, % at 12.5 µM; 330,000 compounds, 0.83% hits;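 active means mean inhibition across replicates of 60% or more, whatever share of single replicates reaches that level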
Peg3 prom inh-1 – reduces Peg3 promoter-driven luciferase expression in HeLa | HeLa PEG-Prom luciferase reporter, luminescence, overnight | inhibition, % at 20 µM | 360,000 compounds, 1.7% hits | AID 588405;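 active means inhibition of at least 50% at 20 µM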
CF NFkB block – blocks PAF-induced NF-kB reporter in cystic fibrosis cells. KKLEB NF-kB-GFP reporter, GFP fluorescence overnight. inhibition, % at 5 µM. 360,000 compounds, 0.86% hits. AID 588850;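 active means at least 50% inhibition at 5 µM, scaled per plate between neutral and stimulator controls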;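 further: PAF is a Pseudomonas aeruginosa culture filtrate used as stimulus; plate controls were PAF-stimulated DMSO wells for no effect and unstimulated DMSO wells for full effect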
CHOP inh conf – confirmation of CHOP induction inhibitors | shares compounds with CHOP inh | CHO-CHOP promoter luciferase reporter, tunicamycin-induced, luminescence | inhibition, % at 10 µM | 2,100 compounds, 45% hits;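 active means mean of three repeat readings of reporter signal inhibition above a set limit, cut at about 70% in these data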;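 further: 0% = tunicamycin plus vehicle and 100% = wells lacking tunicamycin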
Peg3 prom inh-2 – confirmation of Peg3 promoter inhibitors | HeLa PEG-Prom luciferase reporter, luminescence, overnight | AID 602417 | 1,300 compounds, 84% hits | inhibition, % at 20 µM | shares compounds with Peg3 prom inh-1;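 active means at 20 µM dose, 40% or more inhibition averaged across four replicates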
CF NFkB conf – confirmation of cystic fibrosis induced NF-kB inhibitors; shares compounds with CF NFkB block; AID 602472; 1,300 compounds, 64% hits; inhibition, % at 5 µM; KKLEB CF airway cells, PAF-induced NF-kB-GFP fluorescence, overnight; in the data active means inhibition above about 40%;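 further: stimulus PAF is a Pseudomonas aeruginosa filtrate and not platelet activating factor; plate controls were DMSO wells with stimulus for no effect and unstimulated DMSO wells for full effect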
Mdm2-MdmX confirm – Mdm2/MdmX (human) interaction inhibition, confirmed | 740 compounds, 99% hits | SaOS-2 split-luciferase Mdm2/MdmX complementation, luminescence | inhibition, % at 8 µM | shares compounds with HIF-2a inh | AID 504601;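 active means mean inhibition of the luminescence signal across two replicates at or above 26 percent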
Target sequence (O15151 whole entry, looked up): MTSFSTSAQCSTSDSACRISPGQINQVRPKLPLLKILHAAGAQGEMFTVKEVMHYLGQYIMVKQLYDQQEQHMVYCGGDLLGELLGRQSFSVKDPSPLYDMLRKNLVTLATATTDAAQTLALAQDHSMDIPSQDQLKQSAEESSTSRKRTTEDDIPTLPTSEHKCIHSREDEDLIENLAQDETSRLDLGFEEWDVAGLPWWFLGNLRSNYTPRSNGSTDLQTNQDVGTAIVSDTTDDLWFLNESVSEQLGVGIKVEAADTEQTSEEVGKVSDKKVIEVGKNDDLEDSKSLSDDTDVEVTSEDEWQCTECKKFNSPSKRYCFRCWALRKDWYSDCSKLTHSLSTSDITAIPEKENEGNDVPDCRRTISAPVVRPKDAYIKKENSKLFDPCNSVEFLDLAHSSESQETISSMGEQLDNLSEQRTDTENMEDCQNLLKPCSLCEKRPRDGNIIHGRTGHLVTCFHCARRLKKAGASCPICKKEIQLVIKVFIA
Target sequence (Q00987 whole entry, looked up): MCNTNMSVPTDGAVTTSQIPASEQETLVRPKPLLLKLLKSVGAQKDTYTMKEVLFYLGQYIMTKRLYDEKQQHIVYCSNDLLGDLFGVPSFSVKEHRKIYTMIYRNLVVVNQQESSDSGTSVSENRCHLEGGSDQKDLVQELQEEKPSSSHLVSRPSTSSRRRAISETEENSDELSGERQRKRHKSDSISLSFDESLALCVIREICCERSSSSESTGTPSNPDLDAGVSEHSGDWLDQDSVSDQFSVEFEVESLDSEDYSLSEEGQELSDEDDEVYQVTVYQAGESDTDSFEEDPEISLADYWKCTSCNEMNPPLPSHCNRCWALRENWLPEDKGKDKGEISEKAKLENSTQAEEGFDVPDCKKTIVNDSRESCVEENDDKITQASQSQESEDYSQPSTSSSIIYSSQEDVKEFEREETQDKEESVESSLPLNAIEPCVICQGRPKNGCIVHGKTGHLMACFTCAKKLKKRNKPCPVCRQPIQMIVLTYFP
HIF-2a inh conf – confirmation of HIF-2a inhibitors; shares compounds with HIF-2a inh; 786-0 RCC cells, HIF-2a luciferase reporter luminescence, overnight; inhibition, % at 18.8 µM; 1,800 compounds, 56% hits; AID 651580;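 active means mean inhibition across four replicates of at least 40 percent at the single tested concentration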
HIF-1a counter – inhibits HIF-1a reporter, a counter-screen for HIF-2a inhibitors; shares compounds with HIF-2a inh; MiaPaCa-2 HIF-1a luciferase reporter, desferoxamine, overnight; inhibition, % at 18.8 µM; 1,800 compounds, 72% hits; AID 651589;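 active means mean inhibition of the reporter signal across four replicates at the single tested dose of 50% or more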
Starred values were filed as active, the others as inactive; . = no result given. Sampled rows, rich in hits. Any-hit rate of the full collection: about 4.3%.

SMILES | CHOP inh | KKLEB cytotox | HIF-2a inh | MITF TRPM1 inh | Peg3 prom inh-1 | CF NFkB block | CHOP inh conf | Mdm2-MdmX confirm | HIF-2a inh conf | HIF-1a counter | others
C=C1C(=O)O[C@@H]2[C@H]1[C@@H](OC(=O)/C(C)=C/C)C/C(C)=C\C(=O)/C=C(\C)[C@@H]2O | 107.4* | -3.5 | 94.9* | 96.4* | 110.6* | 85.9* | 68.6 | 103.5* | 72.8* | 102.4* | CF NFkB conf=-10.8
CCc1ccc2oc(-c3cc(N)ccc3Cl)nc2c1 | 26.0 | -9.3 | -4.5 | -1.3 | -32.8 | -8.5 | . | . | . | .
CCOC(=O)COc1ccc(/C=C/[N+](=O)[O-])c(OCC(=O)OCC)c1 | 111.4* | -14.7 | 75.1* | 91.5* | 106.3* | 15.6 | -95.5 | . | 6.7 | 90.1*
CC1CCCCN1C(=O)c1cccc(NC2=C(Cl)C(=O)N(Cc3ccccc3)C2=O)c1 (stereo not given) | . | -44.0 | 18.3 | 25.5 | 51.7* | 57.3* | . | . | . | . | Peg3 prom inh-2=53.7*;CF NFkB conf=-103.9
COC(=O)c1sccc1N/N=C/c1ccc(OC)c(OC)c1OC | -4.9 | -3.2 | -266.3 | -65.2 | -265.8 | 4.4 | . | . | . | .
COc1ccc(Nc2nccc(-c3cccc(N)c3)n2)cc1 | . | 20.0 | -195.2 | -4.5 | 72.6* | 70.7* | . | . | . | . | Peg3 prom inh-2=-117.0;CF NFkB conf=93.9*
CCOC(=O)c1sc(NNC(=O)c2ccc(C)cc2)nc1C | -1.5 | 1.5 | -1.5 | -15.1 | -13.7 | -0.5 | . | . | . | .
Oc1ccc(C23CCCC2C2(CCCC2)c2ccc(O)cc2O3)c(O)c1 (stereo not given) | . | 1.4 | 23.7 | 5.5 | 51.4* | 19.2 | . | . | . | . | Peg3 prom inh-2=44.1*
COc1cc2[nH]c(=S)n(Cc3ccc(C)cc3)c(=O)c2cc1OC | 11.4 | -3.2 | 2.6 | 10.7 | 15.0 | -20.4 | . | . | . | .
COc1ccc(-n2ccnc2SCC(=O)c2c(N)n(C3CC3)c(=O)[nH]c2=O)cc1 | . | 3.5 | 10.4 | . | -2.2 | -10.0 | . | . | . | .
NNc1nc(-c2ccccc2)nc(-c2ccccc2)c1Br | . | 14.8 | 6.0 | -12.1 | 10.4 | -23.6 | . | . | . | .
CC1(C)Oc2ccc3ccc(=O)oc3c2C(N2CCCCC2)C1O (stereo not given) | -6.0 | -2.4 | 16.9 | 0.8 | -1.3 | 10.7 | . | . | . | .
O=C(CCl)N(c1ccc(Cl)cc1)c1c[nH]c2ccccc12 | . | -88.9* | 94.7* | 83.9* | 103.2* | 83.6* | 119.0* | 103.0* | 96.0* | 107.0*
CCN(CC)CCN1C(=O)C(O)=C(C(=O)c2cc3cccc(OC)c3o2)C1c1ccc(F)cc1 (stereo not given) | 13.8 | -6.8 | 17.7 | 1.9 | 18.6 | 7.0 | . | . | . | .
O=C(Cn1ncc(Cl)c(Cl)c1=O)N1CCN(S(=O)(=O)c2ccc3ccccc3c2)CC1 | 98.8* | -68.1* | 94.5* | 89.1* | 105.6* | 81.8* | -25.1 | 101.7* | 96.0* | 105.3*
Cc1ccccc1NC1=C/C(=N\S(=O)(=O)c2cccs2)c2ccccc2C1=O | 106.7* | -93.4* | 92.8* | 86.5* | 102.1* | 93.7* | -13.0 | 103.2* | . | .
Cc1ccc(C)c(C(=O)Cn2ncc(Cl)c(Cl)c2=O)c1 | 110.7* | -13.4 | 86.3* | 74.6* | 108.9* | 30.7 | -24.5 | . | 13.3 | 104.3*
O=C1C=CC(O)(c2cc(=O)c3c(O)cc(O)cc3o2)C=C1 | 108.0* | -52.3* | 94.1* | 80.5* | 84.3* | 75.4* | 121.7* | . | 91.6* | 103.1*
CN(C)CCCNC(=O)/C(=C\c1ccc(-c2cccc([N+](=O)[O-])c2)o1)NC(=O)c1ccccc1 | 29.6 | -2.0 | -0.8 | -22.4 | 44.1 | -19.7 | . | . | . | .
O=C1C=C(c2ccccc2)C(=O)N1Nc1ccccc1 | 107.3* | 19.2 | 76.9* | 55.8 | 95.8* | 44.7 | -6.5 | . | 55.8* | 29.8
CCCS(=O)(=O)NC(=O)C1(C)CCCN(C(=O)COc2ccccc2)C1 (stereo not given) | . | -7.4 | 0.3 | . | -9.3 | -14.4 | . | . | . | .
C/C(=N/OC(=O)c1ccc(C)cc1)c1cccs1 | 35.9 | 7.1 | -99.7 | 11.1 | -36.1 | -4.1 | . | . | . | .
CN(C)S(=O)(=O)c1cccc(NC(=O)CSc2cccc3cccnc23)c1 | . | 1.6 | 65.9* | 28.4 | 101.7* | -10.7 | . | . | 74.9* | -15.4 | Peg3 prom inh-2=92.9*
CCOC(=O)c1c(-c2ccccc2)csc1NC(=O)CCN1C(=O)c2ccccc2C1=O | 37.0 | 0.3 | 7.3 | -2.3 | 1.3 | 3.3 | . | . | . | .
O=C(CCl)N(c1ccccc1)c1c[nH]c2ccccc12 | . | -54.1* | 73.4* | 85.5* | 86.2* | 64.1* | -29.4 | 103.0* | 53.1* | 103.7*
SMILES | CHOP inh | KKLEB cytotox | HIF-2a inh | MITF TRPM1 inh | Peg3 prom inh-1 | CF NFkB block | CHOP inh conf | Mdm2-MdmX confirm | HIF-2a inh conf | HIF-1a counter | others
COC(=O)c1ccc2nc(-c3cccc(N)c3)cn2c1 | 79.8* | -6.0 | 36.8 | 51.7 | 68.4* | -6.2 | . | . | . | . | Peg3 prom inh-2=11.1
O=[N+]([O-])c1cc(S(=O)(=O)C(F)(F)F)ccc1Sc1nc2ccccc2[nH]1 | 107.9* | -23.7 | 93.2* | 95.6* | 104.4* | 50.1* | 123.8* | . | 68.9* | 106.2*
COc1ccccc1NS(=O)(=O)c1ccc(C)c(C(=O)N2CCN(c3ccc(O)cc3)CC2)c1 | . | 5.7 | -4.2 | -0.5 | 4.3 | 1.7 | . | . | . | .
C/C(=N\OCc1cccc(C(=O)O)c1)c1ccc(Cl)cc1 | 96.3* | 4.3 | 73.4* | . | 55.3* | -14.0 | 111.4* | . | 79.0* | -104.2 | Peg3 prom inh-2=35.9
CCCc1cc(C(=O)Nc2cc(Br)ccc2O)no1 | . | 14.0 | -209.0 | . | -186.2 | 8.9 | -10.3 | . | . | .
O=C(NC1C2CCCC1CN(C1CC1)C2)c1ccc(Cl)cc1 (stereo not given) | . | -26.1 | -13.9 | -6.6 | 4.0 | 13.3 | . | . | . | .
CNC(=O)c1nnsc1S(=O)(=O)c1ccc(Cl)cc1 | 107.1* | -92.4* | 64.6* | 85.1* | 105.5* | 90.5* | 113.7* | 103.7* | 73.6* | 50.1*
Cc1ccc(S(=O)(=O)N2[C@@H](c3ccc(Br)cc3)C(C(=O)O)=CC[C@H]2c2ccc3c(c2)OCO3)cc1 | . | -11.4 | 7.7 | 1.4 | 1.6 | -9.6 | . | . | . | .
O=[N+]([O-])c1cc(S(=O)(=O)C(F)(F)F)ccc1Sc1nc2ccccc2s1 | 106.8* | -37.8 | 55.5* | 54.1 | 110.4* | 9.9 | -27.8 | . | 34.4 | 100.7*
